Laboratory results taken from PubChem BioAssay AID540276 (National Center for Advancing Translational Sciences (NCATS), 2011).
Several values for one entry are separate records, joined by “and”; a condition that tells them apart may be missing. Equal entries are not always repeated. Out of some 300,000 compounds screened, about 5,400 (1.8%) were called active. A call without a number means that no potency is given here. Another 28% or so got no clear call; they are omitted. Calls come from the whole dose curve; tested in HEK293 cells. Only a selection was taken, and actives are over-represented in it overall. Where a structure was tested more than once in an assay, its records may differ in their call.

Experiment: qHTS for inhibitors of binding or entry into cells for Marburg Virus
Conditions: Marburg virus pseudotyped entry inhibition, cell reporter; series mostly up to 37.8 µM
Potency is the fitted concentration of half-maximal effect.

SMILES | Potency
Cc1nc2cc3c(cc2s1)OCO3 | inactive
COCCOC(=O)C1=C(C)OC(N)=C(C#N)[C@H]1c1ccco1 | inactive
CC(OC(=O)c1ccc(-n2cnnn2)cc1)C(=O)NCc1ccccc1 (stereo not given) | inactive
O=C(COC(=O)Cc1c[nH]c2ccccc12)NCCc1ccccc1 | inactive
Cc1ccc(S(=O)(=O)NCC(=O)Nc2ccc3c(c2)OCCO3)cc1 | inactive
Nc1nc(Nc2ccccc2)nc(NCCO)c1[N+](=O)[O-] | inactive
Cc1ccc2nc3n(c(=O)c2c1)CCC3 | inactive
O=C(CN1CCCCCC1)N1c2ccccc2Sc2ccc(C(F)(F)F)cc21 | 18.3 µM (active)
Cc1nn(Cc2ccccc2)c(C)c1NS(=O)(=O)c1ccccc1 | inactive
Cc1cc(O)cc(O)c1C(=O)Cc1cnn(-c2ccccc2)c1 | inactive
Cc1nnc(NC(=O)C(c2ccccc2)c2ccccc2)s1 | inactive
O=C(COC(=O)c1cccnc1Cl)Nc1ccc(S(=O)(=O)N2CCOCC2)cc1 | inactive
COc1ccc(C(=O)O)cc1S(=O)(=O)NC1CCN(Cc2ccccc2)CC1 | inactive
CCCCn1c(N)c(N(CCC(C)C)C(=O)CC2OC(=O)c3ccccc32)c(=O)[nH]c1=O (stereo not given) | inactive
Cc1cccc(-n2nc3c(c2NC(=O)c2cc4ccccc4o2)CS(=O)(=O)C3)c1 | inactive
Oc1cccc(CCc2ccccn2)c1 | inactive
COc1cccc(/C=N/Nc2cc(C)nc(-c3ccccc3O)n2)c1O | 5.62 µM (active)
Cc1ccc(S(=O)(=O)C(C#N)c2nc3ccccc3nc2N2CCCC2)cc1C (stereo not given) | inactive
CCOc1ccc(CN2CCN(Cc3ccon3)CC2CCO)cc1 (stereo not given) | inactive
COc1ccccc1OCC(O)CN1CCOCC1 (stereo not given) | inactive
O=C(CC1SC(N2CCCC2)=NC1=O)Nc1ccc(C(=O)NCCc2ccc(F)cc2)cc1 (stereo not given) | inactive
COc1cc(/C=C2/C(=O)NN(c3ccc(F)cc3)C2=O)cc([N+](=O)[O-])c1O | 3.55 µM (active)
Cc1ccc2nc(C)c3c(c2c1)N(c1ccccc1)CC3 | 5.62 µM (active)
O=C1CCc2cc(S(=O)(=O)Nc3ccc(C(F)(F)F)cc3)cc3c2N1CC3 | inactive
COc1ccc(OC)c(Cc2nnc(CCC(=O)NC3CCCC3)o2)c1 | inactive
Cc1cccc(-n2c(SCC(N)=O)nc3c(c2=O)C2(CCCCC2)Cc2ccccc2-3)c1 | 4.47 µM (active)
Cc1cc(N/N=C\c2ccc(Br)cc2)nc(-n2nc(C)cc2C)n1 | 2.24 µM (active)

SMILES | Potency
Cc1ccc(S(=O)(=O)N2CCN=C2SCc2c(F)cccc2Cl)cc1 | inactive
CCC(C)(NC(=O)c1ccccn1)C(=O)NC1CCCCC1 (stereo not given) | inactive
O=C(CN(Cc1ccccc1)C(=O)CCC(=O)Nc1ccccn1)NCCc1ccccc1 | inactive
CCOc1ccc(S(=O)(=O)N2CCN(C(=O)c3oc4ccccc4c3C)CC2)cc1 | inactive
Oc1ccc(-n2nnnc2SCc2c(F)cccc2Cl)cc1 | inactive
CN(CC(=O)NCCc1ccc(S(N)(=O)=O)cc1)CC(=O)Nc1ccc(F)c(F)c1F | inactive
COc1ccc(CNC(=O)COC(=O)C2=Cc3ccccc3OC2)cc1 | inactive
COc1cc(C=NNC(=O)c2cccnc2)ccc1OC(=O)c1ccccc1F | inactive
Cc1ccc(NC(=O)CSc2nnc(CNC(=O)c3ccccc3F)o2)cc1Cl | inactive
O=C(NCc1ccc2c(c1)OCO2)c1ccc2c(c1)C(=O)N(CC1CCCO1)C2=O (stereo not given) | inactive
O=C(NCCN1CCOC1=O)C1CCC(=O)N(CCc2ccc(Cl)cc2)C1 (stereo not given) | inactive
Cc1ccc(C)c(NS(=O)(=O)c2ccc(OCC(=O)NCc3cccnc3)cc2)c1 | inactive
COc1cccc(/C=N/Nc2ncc(C(F)(F)F)cc2Cl)c1O | 0.794 µM (active)
O=C(NNc1c2ccccc2nc2ccccc12)c1cc2ccccc2cc1O | 3.16 µM (active)
OCCNc1nc2ccccc2n1-c1ncnc2sc3c(c12)CCC3 | 11.2 µM (active)
COC(=O)CC=C[C@@H](C)[C@@H](C=NOC[C@H]1O[C@H](c2ccccc2)C=C[C@H]1Oc1ccc(OC)cc1)N[S+](=O)([O-])c1ccc(C)cc1 | inactive
COc1cccc(CNC(=O)c2ccc3c(Cl)c4c(nc3c2)CCCC4)c1 | inactive
COc1cccc(/C=N\NC(=O)C2=NNC(=O)C2C)c1O (stereo not given) | inactive
Cc1cccc(NC(=O)C2CCN(C(=O)NC3CCCCC3)CC2)c1 | inactive
CC1(C(=O)NNC(=S)NCC2CCCO2)CC1(Cl)Cl (stereo not given) | inactive
Cc1nc2ccc(N)nc2nc1C | inactive
CCOc1cc(N2CCOCC2)c(OCC)cc1NC(=O)COC(=O)[C@H](Cc1c[nH]c2ccccc12)NC(C)=O | inactive
Cc1ccc(NC(=S)NCCc2ccc(Cl)cc2)c(C)c1 | inactive
Cc1ccc(C(=O)Nc2ccc(NC(=O)c3cccs3)cc2)c(C)c1 | inactive
Cc1nn(-c2ccccc2)c(C)c1NC(=O)COc1ccc(Cl)cc1Cl | 11.6 µM (active)
COC(=O)C(C)Sc1nc2c(c(=O)n(C)c(=O)n2C)n1Cc1cccc(C)c1 (stereo not given) | inactive
O=C(CCCO)N/N=C/c1cc(Br)ccc1O | inactive

SMILES | Potency
Cc1oc2ccc(O)c(CN3CCCCC3)c2c1C(=O)Nc1cccc(C(F)(F)F)c1 | 10 µM (active)
COc1cccc2cc(C(=O)NCc3ccc(C)cc3)c(=N)oc12 | inactive
Oc1cc2c(cc1O)CN(C(=S)NCCc1ccc(Cl)cc1)CCC2 | inactive and 355 nM (active)
Cc1ccc(S(=O)(=O)C2(S(=O)(=O)c3ccc(C)cc3)CCCC2)cc1 | 3.98 µM (active)
CCC(=C/c1sc2ccc3ccccc3c2[n+]1C)/C=C1\Sc2ccc3ccccc3c2N1C | 3.55 µM (active)
O=c1c2cc3c(=O)n(CC4CCCO4)c(=O)c3cc2c(=O)n1CC1CCCO1 (stereo not given) | inactive
CC1CN(CCCOc2ccccc2-c2ccccc2)CC(C)O1 (stereo not given) | inactive
CCCc1cc(=O)[nH]c(SCC(=O)Nc2ccc(S(=O)(=O)N3CCCC3)cc2)n1 | inactive
COC(=O)Cc1nc2c(N)nc(N)nc2[nH]c1=O | inactive
COc1ccccc1CNC(=O)[C@@H]1CCCN1C(=O)[C@@H]1Cc2ccccc2CN1C(=O)OC(C)(C)C | inactive
COc1ccc(C)cc1NC(=O)CSc1nnc2ccc(-c3ccccn3)nn12 | inactive
COc1ccc(CCNC(=S)N2CCN(S(=O)(=O)c3ccc(Cl)cc3)CC2)cc1 | inactive
COc1ccc(S(=O)(=O)NCc2cccnc2)cc1NC(=O)c1ccc(C)cc1 | inactive
Cc1cc(C(F)(F)F)nc(SCC(=O)Nc2nccs2)n1 | inactive
CC(=O)OC1C2(CC3N4C(=O)C5(CO)SSC4(CC31O)C(=O)N5C)OC(C)C(C)(C)C2=O (stereo not given) | 1.41 µM (active)
Cc1ccccc1NC(=O)Cc1nnc(SCC(=O)N2CCN(c3ccccc3)CC2)n1C | inactive
O=C(/C=C/c1ccccc1)c1ccoc1 | inactive
CC(CN1CCCCC1)c1ccccc1 (stereo not given) | inactive
COc1ccc(Oc2c(Cl)cnn(-c3ccccc3)c2=O)cc1 | 10 µM (active)
COc1ccc(/C=C/c2noc(-c3ccccc3OC(C)=O)n2)cc1 | 11.2 µM (active)
CCCC(O)(c1ccccc1)C(c1ccccc1)c1ccccn1 (stereo not given) | inactive
C/C(=C\C(=O)c1ccc(Br)cc1)N1CCCCC1 | inactive
O=C(c1cccc(F)c1)N1CCN(c2ccc([N+](=O)[O-])c(N3CCCCC3)c2)CC1 | inactive
O=C(Cc1ccc(Br)cc1)N1CCN(c2ccccn2)CC1 | inactive
Cc1ccc(C)c(N2CCN(C(=O)CCc3nc(-c4cccc(C(F)(F)F)c4)no3)CC2)c1 | inactive
CCOC(=O)c1sc2nc(CSCC(=O)OCc3ccc(C(=O)OC)o3)[nH]c(=O)c2c1C | inactive
O=C(Cn1c(-c2ccccn2)nc2ccccc21)NCCN1CCOCC1 | inactive

SMILES | Potency
CC1CN(C(=O)c2cc(COc3c(F)cccc3F)on2)CCN1C (stereo not given) | inactive
CC[C@]1(O)C(=O)OCc2c1cc1n(c2=O)Cc2cc3ccccc3nc2-1 | 0.0251 µM (active)
CCCCCC(=O)Nc1ccc(C(=O)N/N=C/c2ccc([N+](=O)[O-])cc2)cc1 | inactive
O=C(COC(=O)c1ccc(O)cc1O)NC(=O)c1ccccc1 | inactive
COc1cc(/C=C2\SC(=S)N(Nc3ncc(C(F)(F)F)cc3Cl)C2=O)cc(OC)c1OC | inactive
c1ccc2c(c1)[I+]c1ccccc1-2 | 0.282 µM (active)
COc1ccc(/C=N/S(=O)(=O)c2ccccc2)cc1OC | inactive
CCN(CC)S(=O)(=O)c1cc(C(=O)Nc2cc(S(=O)(=O)N3CCOCC3)ccc2N2CCCC2)ccc1F | inactive
Cn1c(=O)c2c(O)c(C=NCC3CCCCC3)c(=O)n(C)c2n(C)c1=O | inactive
CCOC(=O)C1CCN(S(=O)(=O)c2ccc3c(c2)N(C(C)=O)CCO3)CC1 | inactive
COc1ccc(OC)c(NC(=O)c2sc3nc(C)cc(C)c3c2N)c1 | inactive
Cc1noc(C)c1CSCC(=O)N(CCC(C)C)c1c(N)n(Cc2ccccc2)c(=O)[nH]c1=O | inactive
O=C1CCCN1C(=O)COc1ccc([N+](=O)[O-])cc1 | inactive
CCC(C(=O)OCCN(CC)CC)c1ccccc1 (stereo not given) | inactive
COc1ccc(/C=C/c2noc(-c3ccccc3O)n2)cc1OC | inactive
O=C1NC(c2ccccc2)Cc2ccncc21 (stereo not given) | inactive
COc1cc(C)ccc1OCC(=O)OCC(=O)c1ccc[nH]1 | inactive
COc1ccc(Cc2nc3ccc(C(=O)NCC4CCOCC4)cc3o2)cc1OC | inactive
COC(=O)C/C=C/[C@@H](C)[C@@H](/C=N/OC[C@@H](O)[C@H]1O[C@@H]2OC(C)(C)O[C@@H]2[C@H]1O)OC | inactive
CC(C)Cc1nc(N2CCOCC2)c(C#N)c2c1CCC2 | inactive
CC(=O)Nc1ccc(S(=O)(=O)NCC(=O)OCC(=O)c2ccc[nH]2)cc1 | inactive
O=C(Cn1cnc2ccccc2c1=O)NNC(=O)c1ccccc1F | inactive
CC1CN/C(=C\C(=O)c2ccc(Br)cc2)C(=O)N1 (stereo not given) | 2.24 µM (active)
CCCCOc1ccc(CSC(=N)N)cc1[N+](=O)[O-] | 14.1 µM (active)
